# According to paper PMC5540273 (PLoS ONE, 2017):
# How the values were obtained:
# ADCK3 = tested on: T1, ADCK3
# T1 construct: gene CABC1
# 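Further: kd values determined as follow-up on hits from a single-replicate KINOMEscan panel screen.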
smiles,measurement,setting,value
COc1ccccc1-c1ccc2c(NC(=O)C3CC3)n[nH]c2n1 [SB-711239],Kd,ABL1-phosphorylated,> 10 µM
O=C1NC(=O)C(N2CCc3ccccc32)=C1c1ccccc1Cl [SB-373598],Kd,ABL1-phosphorylated,> 10 µM
COc1ccc(C2=C(Nc3cccc(C(=O)O)c3)C(=O)NC2=O)cc1 [SB-390765],Kd,ACVR1,> 10 µM
Cn1ccc2ncnc(Oc3cccc(C(=O)Nc4ccccc4)c3)c21,Kd,ACVR1,> 10 µM
CC1=C(C(=O)Nc2cc3cn[nH]c3cc2F)C(c2ccc(C(F)(F)F)cc2)CC(=O)N1 (centres unmarked) [GSK429286],Kd,ACVR2A,> 10 µM
COc1cccc(NC(=O)NC2CCN(c3ccnc(Nc4ccc(F)cc4)n3)C2)c1 (centres unmarked) [GSK1379721],Kd,ACVR2A,> 10 µM
NC(=O)c1nnc2ccccc2c1N,Kd,ADCK3,> 10 µM
Cc1cc(N2Cc3ccccc3C2)nc(Nc2ccc(S(=O)(=O)N3CCOCC3)cc2)n1.Cl [GSK1669917],Kd,AKT1,> 10 µM
